# Compound activity as filed in PubChem BioAssay.
# Most compounds without a hit are left out; they make up all but 15% or so of the library.
# TDP1 cell noCPT: qHTS for Inhibitors of human tyrosyl-DNA phosphodiesterase 1 (TDP1): qHTS in cells in absence of CPT. DT40 Tdp1-/- hTDP1 cells, no CPT, ATP luminescence, 48 h. Potency, µM (series often up to 46.2 µM), actives largely listed as inhibitors. actives 15% (n = 420,000); note: nearly all actives have a fitted effect of over 55% in size
#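 Luminescent ATP content (CellTiter-Glo) served as the growth readout. Knockout chicken DT40 cells expressing human TDP1 were exposed to compounds without camptothecin for a minimum 48 hr at 37 °C.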
# Gal4-VP16 FLuc: inhibits Gal4-VP16 luciferase reporter, ROR gamma counter-screen; Drosophila S2 Gal4-VP16 UAS-luciferase, luminescence, 20 h; AID 2546; actives 3.5% (n = 310,000); Potency, µM (titrated, usually from 53.6 µM), hits mostly inhibitors;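 note: Gal4-VP16 expression switched on by copper sulfate through the metallothionein promoter; nearly all actives have a fitted effect of over 50% in size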
# DT40 TDP1 CPT: growth inhibition of DT40 Tdp1-/-;hTDP1 cells with camptothecin (screen for TDP1 inhibitors) | AID 686979 | Potency, µM (doses to about 46.2 µM), most hits filed as inhibitors | chicken DT40 Tdp1-/-;hTDP1 cells + 20 nM CPT, ATP luminescence, 48 h | actives 12% (n = 420,000); note: nearly all actives have a fitted effect of over 55% in size
#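 Chicken DT40 Tdp1-/- cells stably complemented with human TDP1 were seeded at 400 cells/well in medium containing 20 nM camptothecin, exposed to pin-transferred compounds, and grown at 37 °C for at least 48 hr. Viability was read as ATP luminescence.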
# ELG1 DNA repair: inhibitors of ELG1-dependent DNA repair in HEK293T cells; HEK293T ELG1-luciferase reporter, luminescence, 16 h; DNA damage induced by 5-fluorouridine; Potency, µM (highest dose often 46.1 µM), usual class: inhibitors; actives 2.3% (n = 330,000); note: nearly all actives have a fitted effect of over 55% in size
#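 5-Fluorouridine DNA damage + compound/DMSO, 2,000 cells/well, 16 h, 37 °C/5% CO2. ONE-Glo, 30 min RT, luminescence. Readout = decrease in reporter signal.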
# ALOX12 inh: blocks human arachidonate 12S-lipoxygenase; purified 12hLO, xylenol orange hydroperoxide absorbance; P18054; actives 1.1% (n = 580,000); Potency, µM (doses to about 108 µM), usual class: inhibitors; AID 1671190
#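 Hydroperoxide product was detected by ferrous iron/xylenol orange as the 573 to 405 nm absorbance ratio. Arachidonic acid at 40 uM (final) was turned over for 30 min at room temperature by 150 nM human 12hLO, pH 7.0 Hepes buffer, after 15 min compound preincubation.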
# RORg inh: blocks mouse ROR gamma transcriptional activity; AID 2551; actives 5.4% (n = 310,000); Potency, µM (top dose mostly 53.6 µM), hits mostly inhibitors; Drosophila S2 Gal4-RORgamma UAS-luciferase reporter, 20 h; P51450; note: nearly all actives have a fitted effect of over 60% in size
# Target sequence (P51450 whole entry, looked up, the tested form may be a part): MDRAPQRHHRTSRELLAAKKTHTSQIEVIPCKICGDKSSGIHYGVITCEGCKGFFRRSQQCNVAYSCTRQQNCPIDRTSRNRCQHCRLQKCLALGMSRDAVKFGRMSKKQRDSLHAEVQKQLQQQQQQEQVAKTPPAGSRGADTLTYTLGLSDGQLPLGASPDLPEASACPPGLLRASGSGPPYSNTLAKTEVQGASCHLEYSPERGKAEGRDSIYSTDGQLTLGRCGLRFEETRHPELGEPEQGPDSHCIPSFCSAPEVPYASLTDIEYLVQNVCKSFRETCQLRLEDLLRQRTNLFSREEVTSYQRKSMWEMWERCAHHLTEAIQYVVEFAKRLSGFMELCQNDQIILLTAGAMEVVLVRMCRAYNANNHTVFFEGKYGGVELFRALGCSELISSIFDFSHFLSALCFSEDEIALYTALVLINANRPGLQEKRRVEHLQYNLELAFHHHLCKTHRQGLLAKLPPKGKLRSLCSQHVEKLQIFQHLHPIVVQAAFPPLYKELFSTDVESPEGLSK
#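 Read-out: Photinus luciferase luminescence; inhibitors lower reporter signal. Insect Schneider cells with Gal4-ROR gamma fusion under metallothionein promoter, UAS reporter; 700 uM final copper sulfate induction, 20 hr, ambient temperature.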
# Hits are given with their value; n = inactive; u = inconclusive; x = no result shown. Calls come from the whole dose curve; as a rule, active = well fitted curve in the direction sought with a large enough effect; inconclusive = small, poorly fitted or top-dose-only effect, or another doubt; inactive = no such curve, though single readings can be large; an effect the other way counts as inactive or inconclusive.
SMILES,TDP1 cell noCPT,Gal4-VP16 FLuc,DT40 TDP1 CPT,ELG1 DNA repair,ALOX12 inh,RORg inh
O=C1CC(O)(C(F)F)Oc2ccc3ccccc3c21 (configuration not stated),u,n,n,16µM,n,n
Cc1cc(Cl)c2oc(C(=O)N(C)CCCN3CCOCC3)c(C)c2c1,16µM,n,u,u,n,n
O=c1c2ccccc2nc(-c2ccccc2)n1CCOc1ccccc1,x,x,x,x,n,x
CC1(C)Cc2ccccc2C(C(=O)c2ccccc2)=N1,n,n,n,n,n,7.9µM
O=C(CSc1ccc2nnc(-c3cccc(F)c3)n2n1)NCC1CCCO1 (configuration not stated),n,n,n,n,3.5µM,n
O=C(c1cccc2ccccc12)N1CCN(c2ccc([N+](=O)[O-])c(N3CCOCC3)c2)CC1,21µM,n,9.2µM,u,n,u
Cn1c(Cl)c(C(=O)Nc2ccc(Cl)cc2)c2ccccc21,16µM,n,u,n,n,n
CCS(=O)(=O)Nc1cc(-c2cn3ccc(C)cc3n2)ccc1C,20.6µM,x,u,x,n,x
CC(C)C(=O)NCCc1nc2ccccc2n1CCOc1ccccc1,u,n,n,n,n,n
COc1ccc(C)cc1NC(=O)c1cc(S(=O)(=O)N2CCN(c3cccc(C)c3C)CC2)ccc1F,n,x,n,x,n,x
O=C(COC(=O)/C(=C/c1cccs1)c1cccs1)NC(c1ccccc1)c1ccccc1,16µM,n,16µM,n,n,n
CCCN(CC1CC1)c1nc(N)c(C#N)c(CC#N)c1C#N,18.4µM,n,u,u,n,n
C1CC(COCCc2noc(C3CNC3)n2)CCO1,x,x,x,x,n,x
Cc1ccc(-n2c(=O)c3ccc(C(=O)NCc4ccccc4Cl)cc3n(CC(=O)Nc3ccc(C)cc3C)c2=O)cc1,u,x,u,x,n,x
Cc1cc(C(=O)NC2CCCc3c2cnn3-c2ccc(C(C)(C)C)cc2)nn1C (configuration not stated),16µM,11µM,8.2µM,n,n,u
Cc1ccc(C2Cn3nnc(C(=O)N4CCC(C(=O)Nc5ccc(F)c(C)c5)CC4)c3CO2)cc1 (configuration not stated),x,x,x,x,n,x
O=C(CCc1c[nH]c2ccccc12)Nc1ccc(-c2nnc3n2CCCC3)cc1,x,x,x,x,n,x
COc1ccc(S(=O)(=O)Cc2ccc(C(=O)NCc3ccccc3)o2)cc1,n,n,n,n,n,n
O=C(N/N=C/c1ccc(N(c2ccccc2)c2ccccc2)cc1)C1CC1,x,x,x,x,n,x
O=C(N[C@H](c1ccccn1)C1CC(O)C1)c1cnc2ccccn2c1=O (some centres not stated),x,x,x,x,n,x
Fc1ccc(-c2nc3ccc(Br)cn3c2Cc2ccccc2C(F)(F)F)cc1,u,x,u,x,18µM,x
CCc1ccc(-c2cn3nc(-c4ccccc4)cnc3n2)cc1,n,n,n,u,n,n
O=c1c2cc(N3CCOCC3)ccc2[nH]c(=S)n1Cc1ccccc1Cl,n,u,n,u,n,u
Cn1nc(C(=O)Nc2cccc(C(F)(F)F)c2)c2ccccc2c1=O,u,n,n,u,n,n
COc1ccc(-c2csc(NC(=O)c3ccccc3NS(=O)(=O)c3ccc(F)c(F)c3)n2)cc1,2.6µM,4µM,2.3µM,u,u,5.6µM
CC(C)(C)n1nnnc1C(c1cccs1)N(Cc1ccccc1)Cc1cccnc1 (configuration not stated),25.9µM,n,20.6µM,n,n,n
CCCCNC(=O)CCCCCn1c(=O)[nH]c2cc(C(=O)OC)ccc2c1=O,n,n,u,n,n,n
